Here are results for 61 compounds from PubChem BioAssay AID624330 (Southern Research Specialized Biocontainment Screening …, 2012).

A word on the inhibition: it is the relative decrease from the control value, in per cent.

Screen size: about 340,000 compounds; about 2,100 (0.62%) were called active. The list is a sample of the results. Results with a measured potency or affinity are listed apart. Unmarked numbers belong to inactive results.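 How the source made its calls: active means first-screen hits whose inhibition reached a set limit at any dose in the follow-up dose series; inconclusive means inhibition above the set first-screen limit but never retested; inactive means the rest.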

The target in the experiment is Rac GTPase-activating protein 1 (Homo sapiens) (UniProt Q9H0H5). The experiment is described as follows: MgcRacGAP GTPase-activating activity inhibitors, confirmation, biochemical, ADP Hunter fluorescence, primary and confirmatory (AID 624330).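 Further: fluorescence reports GDP produced by GAP-driven GTP hydrolysis.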 The settings on record: MgcRacGAP-stimulated Rac1 GTP hydrolysis, at 30 µM, stronger effect = higher value, GST-tagged Rac1 F28L mutant substrate.
Sequence of Rac GTPase-activating protein 1 (Homo sapiens) (Q9H0H5 whole entry, looked up): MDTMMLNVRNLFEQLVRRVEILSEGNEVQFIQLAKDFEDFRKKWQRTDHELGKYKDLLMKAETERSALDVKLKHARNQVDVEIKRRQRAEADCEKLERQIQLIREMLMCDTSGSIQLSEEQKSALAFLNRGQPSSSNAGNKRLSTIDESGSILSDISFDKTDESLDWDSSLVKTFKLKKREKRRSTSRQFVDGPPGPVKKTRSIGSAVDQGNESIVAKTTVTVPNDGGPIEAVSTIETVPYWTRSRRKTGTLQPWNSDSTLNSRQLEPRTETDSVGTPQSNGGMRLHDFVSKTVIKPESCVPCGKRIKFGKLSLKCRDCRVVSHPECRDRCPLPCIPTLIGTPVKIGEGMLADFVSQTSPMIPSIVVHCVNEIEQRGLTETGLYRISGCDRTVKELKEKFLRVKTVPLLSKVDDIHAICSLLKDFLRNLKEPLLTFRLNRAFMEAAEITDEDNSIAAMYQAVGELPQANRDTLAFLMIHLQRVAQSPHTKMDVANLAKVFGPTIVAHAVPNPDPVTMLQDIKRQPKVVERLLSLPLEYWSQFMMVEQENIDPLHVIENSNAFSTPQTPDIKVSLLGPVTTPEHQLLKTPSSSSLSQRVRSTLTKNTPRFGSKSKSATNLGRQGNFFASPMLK
On to `Oc1ccc(Cl)cc1C=Nc1ccc(Br)cc1`, for which the inhibition was 7.16%.

Turning to `COc1ccc(N=Cc2cc(Cl)ccc2O)cc1Cl`, the inhibition is 15.8%. The figure for `Fc1ccc(C2=Nn3c(nnc3-c3ccco3)SC2)cc1` is 1.81%. The figure for `c1ccc(C2=Nn3c(nnc3-c3ccco3)SC2)cc1` is 18%.

On to `CN(CC(=O)NCc1ccncc1)S(=O)(=O)c1cc(Cl)ccc1Cl`, for which the inhibition was 1.23%. With `COc1ccc(NC(=O)c2c[nH]c(=O)n(-c3ccc(C)c(C)c3)c2=O)cc1OC` the figure was -10.4%; with `CC1=NN(c2ccccc2)C(=O)C1(C)C`, 12.1%. The figure for `CC1=NN(c2ccccc2)C(=O)C1c1ccccc1` (stereo unspecified) is 26.3%; for `COc1ccc(CNC(=O)CSc2nnc3c(n2)[nH]c2ccccc23)cc1` it is 3.19%; for `CSc1ncnc2c1ncn2CCCNCCCc1ccccc1` it is 17.5%. The figure for `CSc1ncnc2c1ncn2CCCNCc1ccccc1` is 17.1%; for `Cc1ccc(NCCCn2cnc3c(OCc4ccccc4)ncnc32)cc1C` it is 26.1%; for `COc1ncnc2c1ncn2CCCNCc1ccccc1` it is 20.3%. For `CCOCCCNC(=O)c1cc(Cl)c(NC(=O)C2=C(C)OCCS2)cc1OC`, the inhibition was 9.37%. Consider `OCC[C@H]1C[C@@H](O)[C@H](O)[C@]2(CCc3ccccc3CO2)O1`, for which the inhibition is -0.41%. Consider `CN1CCN(c2cc(N3CCN(C(=O)c4ccco4)CC3)c3c4c(onc24)-c2ccccc2C3=O)CC1`, for which the inhibition is 14.2%. Consider `CCN1CCN(c2cc(N3CCN(C(=O)c4ccco4)CC3)c3c4c(onc24)-c2ccccc2C3=O)CC1`, for which the inhibition is 25.5%.

Consider `Cc1nc(NC(=O)CCCC(=O)Nc2nc(C)c(C)s2)sc1C`, for which the inhibition is 3.32%. The figure for `CCc1cc(=O)oc2c(C)c(OC(C)C(=O)NCC3CCC(C(=O)O)CC3)ccc12` (stereo unspecified) is 0.46%; for `CCN(C(=O)Cn1cc(C(=O)C(=O)N2CCOCC2)c2ccccc21)c1ccccc1` it is 7.38%; for `C=C(CC)C(=O)c1ccc(OCC(=O)O)c(Cl)c1Cl` it is 4.69%. `O=C(O)COc1ccc2nsnc2c1Cl`: the inhibition was 6.84%.

Regarding `CN1CCN(C(=O)CN(CCc2ccccc2)S(C)(=O)=O)CC1`, the inhibition was 1%. Turning to `CS(=O)(=O)Nc1cccc(C2=NN(C(=O)c3cccc([N+](=O)[O-])c3)C(c3cccs3)C2)c1` (stereo unspecified), the inhibition was 7.25%. For the compound `CC1(C)CC(CC(=O)Nc2ccccn2)C(=O)O1` (stereo unspecified), the inhibition is 3.54%. With `Cc1ccc(Oc2ncccc2/C=N/O)cc1` the figure was 5.93%; with `Cc1cc(Cl)ccc1OC(C)C(=O)OCC(=O)Nc1ccc2[nH]c(=O)[nH]c2c1` (stereo unspecified), 1.09%.

For `COc1ccc(N2C(=O)/C(=C/c3cccnc3)NC2=S)cc1`, the inhibition was 3.24%. As to `CN(C)/C=C1\NC(=S)N(c2ccc(Cl)cc2)C1=O`, the inhibition was 17.9%. With `COc1ccc(N2C(=O)/C(=C/c3cccs3)NC2=S)cc1` the figure was 9.24%.

On to `CCN1C(=O)/C(=C\N(C)C)NC1=S`, for which the inhibition was 12%.

Turning to `Cc1cccc(C)c1NC(=O)C1CCN(S(C)(=O)=O)CC1`, the inhibition was -16.2%. Take `O=C1C=C(O)c2cccc(O)c2C1=O`: the inhibition was 0.71%.

For the compound `O=C(O)c1cc(O)c2c(c1)C(=O)c1cccc(O)c1C2=O`, the inhibition is 28.8%.

As to `CNC(=O)c1sc(=S)n(-c2ccc(OC)cc2)c1N`, the inhibition is 3.75%. With `Cc1cccc(-c2ncc(S(=O)(=O)C(C)(C)C)c(N)n2)c1` the figure was -7.62%. With `CC(=O)Nc1ccc(N(C(=O)CNC(=O)c2ccco2)C(C(=O)NCc2ccco2)c2ccccc2F)cc1` (stereo unspecified) the figure was 4.97%; with `Cc1cccc(C(=O)NC(C)c2ccc(-n3ccnc3)cc2)c1C` (stereo unspecified), 5%; with `COc1ccc([N+](=O)[O-])cc1NC(=O)C(C)NNC(=O)c1cccc([N+](=O)[O-])c1` (stereo unspecified), 4.39%. With `CN(C)C=Nc1ccc2nn(-c3ccccc3)nc2c1` the figure was 6.6%. For the compound `CN(C)C=Nc1ccc(Cl)c(Cl)c1`, the inhibition is 2.39%. `Cc1c(C(c2cc(O)ccc2O)c2c(C)n(C)n(-c3ccccc3)c2=O)c(=O)n(-c2ccccc2)n1C`: the inhibition is -9.5%. With `CCCN(C(=O)c1cccs1)c1c(N)n(Cc2ccccc2)c(=O)[nH]c1=O` the figure was 4.88%; with `CSc1ncccc1C(=O)Nc1cc(C)ccn1`, 11.2%; with `COc1ccc(CC(=O)NCC2CCCN(Cc3ccc(F)c(OC)c3)C2)cc1` (stereo unspecified), -1.16%. With `CC1=C(C(=O)N2CCOCC2)CC(CC(=O)NC2CCCC2)C(=O)N1Cc1ccc(F)cc1` (stereo unspecified) the figure was 14.4%; with `COc1ccc(NC(=O)NNC(=O)COc2ccc3ccccc3c2)cc1`, 5.22%; with `COc1ccc(NC(=O)NNC(=O)COc2ccc3cc(Br)ccc3c2)cc1`, 9.2%. Turning to `COc1cccc(NC(=O)NNC(=O)COc2ccc3ccccc3c2)c1`, the inhibition was 2.17%.

Turning to `COc1ccc2cc(OCC(=O)NNC(=O)Nc3ccc(OC)c(OC)c3)ccc2c1`, the inhibition is 17.7%. On to `COc1ccc(C(=O)N2CCNC(=O)C2CC(=O)Nc2cccc(Cl)c2Cl)cc1` (stereo unspecified), for which the inhibition is -0.3%. In the case of `O=Cc1cn(-c2ccccc2)nc1-c1cccc([N+](=O)[O-])c1`, the inhibition is 6.3%. `COc1ccc(C2NN=C(c3ccc(C)cc3)S2)cc1` (stereo unspecified): the inhibition was 7.81%. The figure for `COc1ccc(C2NN=C(c3ccc(C)cc3)S2)cc1OC` (stereo unspecified) is -0.47%; for `COc1ccc(NC(=O)CC2C(=O)NCCN2C(=O)c2ccccc2)cc1` (stereo unspecified) it is 6.95%; for `Nc1nc(-c2ccccc2)cn1/N=C/c1ccccc1` it is 3.51%. The figure for `CC(=O)N(C(C)=O)c1nc(-c2ccccc2)cn1/N=C/c1ccccc1` is 7.71%.

Consider `Cc1ccc(S(=O)(=O)CCC(=O)Nc2nc(-c3cccnc3)cs2)cc1`, for which the inhibition is -10.2%. With `CCCc1nn2c(=O)cc(CSCC(=O)Nc3ccc(OC)cc3)nc2s1` the figure was 1.76%.

Take `Cc1nnc(N2C(=O)C(O)=C(C(=O)c3ccco3)C2c2cccc3ccccc23)s1` (stereo unspecified): the inhibition was 7.61%. Consider `CC(C)(O[C@@H]1O[C@H](CO)[C@@H](O)[C@H](O)[C@H]1O)[C@H]1Cc2cc3ccc(=O)oc3cc2O1`, for which the inhibition is 3.49%.
